Columns and labels:
[1] = target: Serine/threonine-protein kinase 26 (Homo sapiens) (UniProt Q9P289); settings: at 1 µM;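 note: mean inhibition of MST4 kinase activity, reported from the GSK PKIS inhibitor-set screening panel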
[2] = target: Serine/threonine-protein kinase PAK 1 (Homo sapiens) (UniProt Q13153); settings: at 0.1 µM
[3] = target: Serine/threonine-protein kinase PAK 1 (Homo sapiens) (UniProt Q13153); settings: at 1 µM
[4] = target: Serine/threonine-protein kinase PAK 2 (Homo sapiens) (UniProt Q13177); settings: at 0.1 µM
[5] = target: Serine/threonine-protein kinase PAK 2 (Homo sapiens) (UniProt Q13177); settings: at 1 µM
[6] = target: Serine/threonine-protein kinase PAK 3 (Homo sapiens) (UniProt O75914); settings: at 0.1 µM
[7] = target: Serine/threonine-protein kinase PAK 3 (Homo sapiens) (UniProt O75914); settings: at 1 µM
[8] = target: Serine/threonine-protein kinase PAK 5 (Homo sapiens) (UniProt Q9P286); settings: at 0.1 µM
[9] = target: Serine/threonine-protein kinase PAK 5 (Homo sapiens) (UniProt Q9P286); settings: at 1 µM
[10] = target: Serine/threonine-protein kinase PAK 6 (Homo sapiens) (UniProt Q9NQU5); settings: at 1 µM
[11] = test system: Tyrosine-protein kinase ABL1 (Homo sapiens), P00519 [E255K]; settings: at 0.1 µM
[12] = test system: Tyrosine-protein kinase ABL1 (Homo sapiens), P00519 [E255K]; settings: at 1 µM
[13] = test system: Tyrosine-protein kinase ABL1 (Homo sapiens), P00519 [H396P]; settings: at 0.1 µM
[14] = test system: Tyrosine-protein kinase ABL1 (Homo sapiens), P00519 [H396P]; settings: at 1 µM
[15] = test system: Tyrosine-protein kinase ABL1 (Homo sapiens), P00519 [M351T]; settings: at 0.1 µM
[16] = test system: Tyrosine-protein kinase ABL1 (Homo sapiens), P00519 [M351T]; settings: at 1 µM
[17] = test system: Tyrosine-protein kinase ABL1 (Homo sapiens), P00519 [Q252H]; settings: at 0.1 µM
[18] = test system: Tyrosine-protein kinase ABL1 (Homo sapiens), P00519 [Q252H]; settings: at 1 µM
[19] = test system: Tyrosine-protein kinase ABL1 (Homo sapiens), P00519 [T315I]; settings: at 0.1 µM
[20] = target: Serine/threonine-protein kinase PAK 6 (Homo sapiens) (UniProt Q9NQU5); settings: at 0.1 µM

Serine/threonine-protein kinase PAK 2 (Homo sapiens), sequence (Q13177 whole entry): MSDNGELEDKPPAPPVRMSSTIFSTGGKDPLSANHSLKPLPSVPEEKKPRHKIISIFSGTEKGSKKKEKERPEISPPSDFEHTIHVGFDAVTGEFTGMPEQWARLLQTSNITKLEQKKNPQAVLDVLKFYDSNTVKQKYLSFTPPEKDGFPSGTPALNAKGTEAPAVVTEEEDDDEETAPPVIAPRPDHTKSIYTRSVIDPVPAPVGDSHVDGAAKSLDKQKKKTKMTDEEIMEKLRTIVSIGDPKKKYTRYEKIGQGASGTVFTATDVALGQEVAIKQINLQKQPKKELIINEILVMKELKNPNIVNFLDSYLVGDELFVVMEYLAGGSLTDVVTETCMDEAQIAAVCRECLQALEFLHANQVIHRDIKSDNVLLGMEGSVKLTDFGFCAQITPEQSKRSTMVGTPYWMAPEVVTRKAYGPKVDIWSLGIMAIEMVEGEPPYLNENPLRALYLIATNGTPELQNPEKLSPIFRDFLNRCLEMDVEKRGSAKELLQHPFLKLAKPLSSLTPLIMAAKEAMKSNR
Serine/threonine-protein kinase PAK 5 (Homo sapiens), sequence (Q9P286 whole entry, looked up): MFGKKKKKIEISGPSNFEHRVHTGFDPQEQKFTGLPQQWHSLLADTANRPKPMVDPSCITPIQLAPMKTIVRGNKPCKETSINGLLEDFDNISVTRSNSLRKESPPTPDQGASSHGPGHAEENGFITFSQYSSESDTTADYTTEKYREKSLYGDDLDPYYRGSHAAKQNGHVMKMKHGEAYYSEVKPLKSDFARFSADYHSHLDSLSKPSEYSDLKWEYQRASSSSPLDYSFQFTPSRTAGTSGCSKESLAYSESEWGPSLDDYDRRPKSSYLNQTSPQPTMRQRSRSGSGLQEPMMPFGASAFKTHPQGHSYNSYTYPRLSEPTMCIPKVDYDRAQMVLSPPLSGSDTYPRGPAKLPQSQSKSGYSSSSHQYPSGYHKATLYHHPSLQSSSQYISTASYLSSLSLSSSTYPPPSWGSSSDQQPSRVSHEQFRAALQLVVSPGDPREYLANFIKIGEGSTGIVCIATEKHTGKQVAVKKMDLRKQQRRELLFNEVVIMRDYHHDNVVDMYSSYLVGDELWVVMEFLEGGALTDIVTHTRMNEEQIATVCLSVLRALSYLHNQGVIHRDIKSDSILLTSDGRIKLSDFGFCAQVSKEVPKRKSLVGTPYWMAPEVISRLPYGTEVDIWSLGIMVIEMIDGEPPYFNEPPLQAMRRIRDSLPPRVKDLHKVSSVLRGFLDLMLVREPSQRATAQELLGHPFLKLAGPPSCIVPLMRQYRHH
Serine/threonine-protein kinase PAK 1 (Homo sapiens), sequence (Q13153 whole entry): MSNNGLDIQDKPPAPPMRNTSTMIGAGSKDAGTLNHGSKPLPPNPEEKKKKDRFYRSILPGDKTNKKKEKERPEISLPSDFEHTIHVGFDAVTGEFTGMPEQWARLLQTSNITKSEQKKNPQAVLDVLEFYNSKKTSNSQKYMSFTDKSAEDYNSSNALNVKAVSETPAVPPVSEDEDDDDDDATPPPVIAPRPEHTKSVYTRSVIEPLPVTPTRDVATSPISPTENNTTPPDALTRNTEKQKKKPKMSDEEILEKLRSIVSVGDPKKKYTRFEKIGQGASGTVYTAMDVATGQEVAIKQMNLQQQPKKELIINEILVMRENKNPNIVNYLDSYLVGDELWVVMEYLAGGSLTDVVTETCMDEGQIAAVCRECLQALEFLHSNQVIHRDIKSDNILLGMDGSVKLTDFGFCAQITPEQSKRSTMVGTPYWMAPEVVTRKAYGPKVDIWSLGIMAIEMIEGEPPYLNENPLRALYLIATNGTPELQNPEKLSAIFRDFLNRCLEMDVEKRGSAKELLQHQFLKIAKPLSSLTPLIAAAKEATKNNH
Serine/threonine-protein kinase PAK 3 (Homo sapiens), sequence (O75914 whole entry, looked up): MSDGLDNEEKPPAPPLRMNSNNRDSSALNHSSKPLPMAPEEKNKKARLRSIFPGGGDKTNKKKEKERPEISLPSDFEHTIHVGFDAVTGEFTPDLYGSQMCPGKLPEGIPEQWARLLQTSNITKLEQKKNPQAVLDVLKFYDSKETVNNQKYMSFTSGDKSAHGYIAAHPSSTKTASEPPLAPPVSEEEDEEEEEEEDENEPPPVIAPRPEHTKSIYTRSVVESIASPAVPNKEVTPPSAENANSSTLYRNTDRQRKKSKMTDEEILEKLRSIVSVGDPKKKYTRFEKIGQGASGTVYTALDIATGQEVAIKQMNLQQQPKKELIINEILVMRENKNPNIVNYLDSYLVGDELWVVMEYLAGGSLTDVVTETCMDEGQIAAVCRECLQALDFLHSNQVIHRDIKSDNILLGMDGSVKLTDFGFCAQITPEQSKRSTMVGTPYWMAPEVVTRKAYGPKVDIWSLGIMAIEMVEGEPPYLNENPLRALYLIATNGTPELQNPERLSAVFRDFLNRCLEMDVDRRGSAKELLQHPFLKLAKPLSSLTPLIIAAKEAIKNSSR
Serine/threonine-protein kinase 26 (Homo sapiens), sequence (Q9P289 2-416 limits assumed): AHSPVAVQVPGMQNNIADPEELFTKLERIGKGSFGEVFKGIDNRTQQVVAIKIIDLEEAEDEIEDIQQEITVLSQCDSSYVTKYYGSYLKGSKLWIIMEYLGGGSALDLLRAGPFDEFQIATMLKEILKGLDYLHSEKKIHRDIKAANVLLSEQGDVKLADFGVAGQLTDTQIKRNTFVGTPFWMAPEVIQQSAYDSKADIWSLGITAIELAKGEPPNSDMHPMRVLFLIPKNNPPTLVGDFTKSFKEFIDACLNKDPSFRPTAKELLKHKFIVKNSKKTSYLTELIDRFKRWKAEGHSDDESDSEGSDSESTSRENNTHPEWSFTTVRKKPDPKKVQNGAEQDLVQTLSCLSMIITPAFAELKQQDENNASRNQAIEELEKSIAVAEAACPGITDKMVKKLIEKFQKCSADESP
Serine/threonine-protein kinase PAK 6 (Homo sapiens), sequence (Q9NQU5 whole entry, looked up): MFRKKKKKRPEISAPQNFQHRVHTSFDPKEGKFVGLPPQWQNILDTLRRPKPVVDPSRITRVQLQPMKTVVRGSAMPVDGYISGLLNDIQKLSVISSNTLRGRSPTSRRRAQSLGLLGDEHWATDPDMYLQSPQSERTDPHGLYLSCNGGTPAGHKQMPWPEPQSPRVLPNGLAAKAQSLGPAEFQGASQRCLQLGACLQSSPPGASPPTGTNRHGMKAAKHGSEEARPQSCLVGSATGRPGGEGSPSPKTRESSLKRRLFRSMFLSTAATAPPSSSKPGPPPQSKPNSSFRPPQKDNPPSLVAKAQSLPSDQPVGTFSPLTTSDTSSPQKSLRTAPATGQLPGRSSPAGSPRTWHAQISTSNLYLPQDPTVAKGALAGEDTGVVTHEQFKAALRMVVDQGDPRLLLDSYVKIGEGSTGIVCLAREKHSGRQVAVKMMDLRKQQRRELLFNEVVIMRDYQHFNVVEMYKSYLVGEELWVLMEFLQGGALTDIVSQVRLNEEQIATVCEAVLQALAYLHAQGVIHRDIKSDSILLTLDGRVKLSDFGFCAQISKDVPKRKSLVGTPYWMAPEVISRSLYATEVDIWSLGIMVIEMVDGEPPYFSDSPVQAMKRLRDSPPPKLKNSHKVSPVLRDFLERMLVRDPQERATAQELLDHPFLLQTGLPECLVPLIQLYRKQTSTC

Structure (SMILES)	inhibition [1] [%]	inhibition [2] [%]	inhibition [3] [%]	inhibition [4] [%]	inhibition [5] [%]	inhibition [6] [%]	inhibition [7] [%]	inhibition [8] [%]	inhibition [9] [%]	inhibition [10] [%]	inhibition [11] [%]	inhibition [12] [%]	inhibition [13] [%]	inhibition [14] [%]	inhibition [15] [%]	inhibition [16] [%]	inhibition [17] [%]	inhibition [18] [%]	inhibition [19] [%]	inhibition [20] [%]
NS(=O)(=O)c1ccc(N/N=C2\C(=O)Nc3ccc(-c4cnco4)cc32)cc1	11.1	2.52	3.12	0.33	0.86	1.7	2.52	0.27	-0.09	-6.6	1.82	7.02	3.45	15.5	0.98	17.7	3.05	13.3	0.71	
C[C@@H](Oc1cc(-n2cnc3ccc(OC4CCN(C)CC4)cc32)sc1C(N)=O)c1ccccc1Cl		5.45	7.26	1.74	2.5	5.07	10.3	4.34	5.61	-9.57	1.25	8.32	4.49	10.5	0.86	5.39	3.24	11	2.01	
Fc1ccc(-c2ncn(CCCN3CCOCC3)c2-c2ccncc2)cc1	0.15	2.56	3.02	-0.59	-0.77	0.6	0.53			-7.59	0.23	0.13	0.23	-0.46	-2.27	1.4	-1.12	-0.09	-1.3	-0.97
COc1cc(Nc2ncc(-c3ccccc3)o2)cc(OC)c1OC	-4.83	-0.3	-0.52	-1.31	-0.61	-1.91	-0.07	-0.92	7.2		5.32	36.8	12.7	61.5	14.3	61.2	11.2	57.7	1.79	-5.44
CN1CCN(CCCNc2nc3ccc(Oc4ccc(NC(=O)Nc5cc(C(F)(F)F)ccc5F)cc4)cc3[nH]2)CC1	0.74	3.77	2.58	1.22	1.06	1.62	2.65	1.27	8.65	-3.76	0.07	4.6	0.89	15	14.3	45.5	12.8	48.1	16.6	-3.01
Fc1ccc(-c2ncn(C3CCNCC3)c2-c2ccnc(Oc3ccc4c(c3)OCO4)n2)cc1	-0.15	6.43	8.06	2.45	2.56	6.04	6.56	1.45	2.03	-5.42	2.98	4.48	5.49	7.54	1.29	3.88	4.09	6.75	3.51	1.43
O=C(Nc1ccc(Oc2ccc3[nH]c(NC(=O)c4ccccc4)nc3c2)cc1)Nc1cc(C(F)(F)F)ccc1F	-0.48	5.49	5.94	2.09	2.3	2.23	2.99	3.8	4.86	3.44	3.28	27	17	71	44.6	79.8	38.4	74.6	36.6	
CS(=O)(=O)CCNCc1cc(-c2cc3c(Nc4ccc(OCc5cccc(F)c5)c(Cl)c4)ncnc3s2)cs1	-1.71	10.9	9.09	2.13	3.83	4.86	7.41	5.61	3.34		2.18	4.04	4.45	5.71	2	5.07	4.77	6.1	4.15	-6.6
NC(=O)c1cc(-c2ccncc2)cc(-c2ccccc2)c1N	-1.56	7.55	6.44	2.07	2.41	7.15	6.71	1.02	2.18	-5.82	4.33	30.6	9.63	39.4	5.03	36.6	9.54	38.8	4.26	-0.84
C[C@@H](Oc1cc(-n2cnc3ccc(OCC4CCN(C)CC4)cc32)sc1C(N)=O)c1ccccc1Cl		9.41	11.3	3.01	3.81	6.02	6.85	5.72	7.38	-3.14	0.13	4.51	2.87	9.39	-0.56	5.2	4.18	8.32	-2.27	
FC(F)(F)c1cccc(Nc2nccc(-c3cnn4nc(-c5ccccc5)ccc34)n2)c1	-3.24	6.28	3.48	0.33	0.77	2.74	2.27	-0.43	-0.64	-5.84	0.92	2.38	-0.38	4.75	-1.63	2.9	1.86	5.75	-0.65	-2.37
COc1ccc2cc(-c3c(-c4ccncc4)nc(-c4ccc(S(C)(=O)=O)cc4C)n3C)ccc2c1	2.09	9.36	10	2.04	2.16	5.62	4.99	-1.89	3.62	-3.99	2.69	10.9	5.32	17.9	2.32	18	6.25	22.4	8.12	
CCc1ccc(Oc2nccc(-c3c(-c4ccc(F)cc4)ncn3C3CCNCC3)n2)cc1	2.83	4.48	10.2	1.26	2.44	4.22	5.69	6.56	9.57	2.92	0.49	4.7	3.35	3.77	0.72	1.75	3.25	3.37	2.83	-5.49
C/C(Nc1ccc(S(N)(=O)=O)cc1)=C1/C(=O)Nc2ccccc21	15.6	-3.4	2.37	-1.56	-1.06	-1.9	-1.11	-6.43	2.88	0.59	-1.03	3.45	0.93	7.24	3.92	14.7	2.51	13.6	1.39	-4.08

From ChEMBL document CHEMBL1961873, “Compounds: GSK PKIS; Assays: Nanosyn kinase panel” (2012)
